# Hits are enriched below; roughly 2.4% of the tested compounds scored in any of these assays.
# Cruzain noTriton – blocks cruzain activity in detergent-free assay. Potency, µM, usual class: inhibitors. 200,000 tested, 2.3% active. P25779. AID 1476. purified cruzain, Z-FR-AMC fluorescence, no detergent; also: nearly all actives have a fitted effect of over 40% in size
# Target sequence (P25779 123-467 limits assumed): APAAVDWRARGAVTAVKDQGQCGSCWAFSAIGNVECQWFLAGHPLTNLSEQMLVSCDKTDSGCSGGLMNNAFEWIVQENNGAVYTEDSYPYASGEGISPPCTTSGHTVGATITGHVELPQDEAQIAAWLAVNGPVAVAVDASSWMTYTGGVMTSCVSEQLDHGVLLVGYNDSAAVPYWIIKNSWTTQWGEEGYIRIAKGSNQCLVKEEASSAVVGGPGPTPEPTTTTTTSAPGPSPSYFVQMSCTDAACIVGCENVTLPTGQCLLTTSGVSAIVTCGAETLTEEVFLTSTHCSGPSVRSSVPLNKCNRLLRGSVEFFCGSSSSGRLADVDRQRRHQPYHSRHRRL
#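 Detergent-free condition (0.00005% Triton X-100) in acetate buffer pH 5.5 with DTT. 1.5 nM enzyme and compound were pre-mixed 15 min, then 2 uM Z-FR-AMC substrate added; reaction progress from fluorescence change between first and third reads (60 s).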
# Cruzain Triton – cruzain (T. cruzi) inhibition with detergent | AID 1478 | purified cruzain, Z-FR-AMC fluorescence, 0.01% Triton | Potency, µM, most hits filed as inhibitors | 200,000 tested, 0.43% active | P25779; also: nearly all actives have a fitted effect of over 40% in size
#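 Cysteine protease activity tested under reducing, mildly acidic conditions (100 mM sodium acetate pH 5.5, 5 mM DTT) plus 0.01% Triton X-100. Cruzain 1.5 nM; substrate Z-FR-AMC 2 uM; 15 min compound preincubation at room temperature.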
# A number is an active result; n = inactive; u = inconclusive; ! = not active in a repeat. Calls follow the shape of the dose curve; as a rule, active = well fitted curve in the direction sought with a large enough effect; inconclusive = small, poorly fitted or top-dose-only effect, or another doubt; inactive = no such curve, though single readings can be large; an effect the other way counts as inactive or inconclusive.
SMILES,Cruzain noTriton,Cruzain Triton
CC1=NN(C(N)=S)C(=O)C1N=Nc1ccccc1C (stereo unspecified),25.1µM,u
COc1ccc(OC)c(C2=NNC(=NCc3ccc4c(c3)OCO4)SC2)c1,13µM,n
CC(C)[C@]1(Cl)CC[C@@H]2[C@]3(C)CCC[C@@](C)(C(=O)O)[C@H]3C[C@H](Cl)[C@@]2(Cl)[C@H]1Cl,n,n
O=C(NCc1ccccc1)c1ccc2c(c1)N(Cc1cccc(Cl)c1)C(=O)c1ccccc1S2(=O)=O,u,n
Cc1ccc(-c2nnn(CC(=O)N(c3ccccc3)C(C(=O)NC3CCCC3)c3ccco3)n2)o1 (stereo unspecified),10µM,n
Cc1ccc(NC(=O)CN2C(=O)c3cccnc3Sc3ccccc32)cc1C,n,n
Cc1cccc(-c2noc(-c3cc(C(C)C)[nH]n3)n2)c1,n,n
O=C(Nc1ccc(O)c(-c2nc3ccccc3o2)c1)C1(c2ccccc2)CCCC1,25µM,n
CC1CCN(S(=O)(=O)c2ccc3nc(Nc4ccc(C#N)cc4)ccc3c2)CC1,32µM,n
CCCNC(=O)Cn1nc(C)c2c(C)n(-c3ccccc3)nc2c1=O,n,n
CN(C(=O)Cn1nnc(-c2ccc(S(C)(=O)=O)cc2)n1)c1ccccc1,n,n
COc1cccc(-n2cc(C(=O)NCCc3ccc(C)cc3)c3ccccc3c2=O)c1,n,n
Fc1cccc(CN2CCc3nc(Nc4ccc5c(c4)OCCO5)ncc3C2)c1F,n,n
CN1/C(=C\C(=O)c2cccs2)C(C)(C)c2ccccc21,n,n
CCOC(=O)c1ccc(NC(=O)CSc2nnc3c4ccccc4n(CC)c3n2)cc1,n,n
COc1ccccc1NS(=O)(=O)c1cc([N+](=O)[O-])ccc1N/N=C/c1c(C)[nH]c2ccccc12,7.9µM,n
CCOc1ccc(-c2nnc(SCC(=O)Nc3ccc(C)cc3Cl)o2)cc1,u,28µM
Cc1ccc(NS(=O)(=O)c2cccc(C(=O)O)c2)c(C)c1,n,n
Cc1nn2c(=O)cc(COC(=O)c3ccccc3NC(=O)C(C)C)nc2s1,n,n
CCc1c(C)nc(SCc2nc(-c3ccccc3C)no2)[nH]c1=O,n,n
CCOc1cccc(-c2nnc3sc(-c4ccc(C)cc4)nn23)c1,u,n
Cc1cc(NC(=O)COC(=O)c2oc3c(ccc4ccccc43)c2C)no1,20µM,n
Cc1ccc(C)c(CN2C(=O)c3ccccc3S(=O)(=O)c3ccc(C(=O)N4CCCCC4)cc32)c1,n,n
CCOC(=O)C1CCCN(C(=O)c2ccc3c(c2)N(Cc2ccc(Cl)cc2)C(=O)c2ccccc2S3=O)C1 (stereo unspecified),u,n
CCOC(=O)NC(=O)CSc1nc(C)cc(C(F)(F)F)c1C#N,n,n
SMILES,Cruzain noTriton,Cruzain Triton
CCCCOc1ccc(C(=O)NCC2(N3CCN(C)CC3)CCCCC2)cc1,n,n
CCCc1nc(NC(C)=O)c(C#N)c(-c2ccco2)c1CC,n,n
CCCn1c(-c2ccc(F)cc2)nc2c(NCCCCN3CCCC3)nc(C)nc21,n,n
Cc1ccc(NC(=O)c2nc(S(C)(=O)=O)ncc2N(Cc2cccc(F)c2)Cc2ccco2)cc1C,u,n
Cc1ccc(-n2c(C)cc(/C=N/NC(=O)c3ccncc3)c2C)cc1,n,n
O=C(/C=C/c1ccc(Br)cc1)c1ccc(NC(=O)c2ccco2)cc1,n,n
COc1cc2ccccc2cc1C(=O)Nc1ccccc1N1CCN(S(C)(=O)=O)CC1,25.1µM,n
CCOC(=O)c1ccc(N=Cc2nc(-c3ccccc3)oc2OC(C)=O)cc1,n,14µM
N#CC1=C2SCN(Cc3ccco3)CN2C(=O)CC1c1c(F)cccc1Cl (stereo unspecified),20µM,u
CCC(=O)Oc1oc(-c2ccccc2)nc1C=Nc1ccccc1OC,n,n
CCCCOc1ccc(CNC(=O)NS(=O)(=O)c2ccc(OCC(C)C)cc2)cc1,7.9µM,n
O=c1/c(=C\c2ccc(O)cc2)sc2n1C(c1ccccc1)C(c1ccccc1)=NN=2 (stereo unspecified),25.1µM,n
COc1cccc(NC(=O)Cn2c(=O)n(-c3ccc(C)cc3)c(=O)c3ccccc32)c1,n,n
O=C1[C@H]2[C@H]3C=C[C@@H](C4[C@H]3[C@@H]3C(=O)N(CN5CCSCC5)C(=O)[C@H]43)[C@H]2C(=O)N1CN1CCSCC1 (stereo partly specified),n,n
CCOc1ccccc1Nc1nnc(-c2cc3cc(Cl)ccc3oc2=O)s1,n,n
Cc1ccc(NC(=O)CC2Nc3ccccc3NC2=O)cc1C (stereo unspecified),n,n
Nn1c(SCC(=O)NC2CCCCC2)nnc1-c1ccc(Cl)cc1,n,n
Cc1cc(N)c2cc(OCCOc3ccc4nc(C)cc(N)c4c3)ccc2n1,n,n
COc1ccc(NC(=O)CSc2nc(O)cc(=O)n2-c2ccccc2OC)cc1,16µM,u
Cc1ccc(NC(=S)NC(NC(=O)C(C)(C)C)C(Cl)(Cl)Cl)c(C)c1 (stereo unspecified),n,n
COc1ccc(COc2cc(-c3cccc(OC)c3)nc3ccc(NC(=O)c4ccc(OC)cc4)cc23)cc1,7.9µM,n
COc1cc2oc(=O)cc(-c3cccc(-c4ccc(C(C)=O)cc4)c3)c2c(OC)c1OC,n,n
COc1ccc(-c2[nH]c(-c3cccc(OC)c3)nc2SCC(=O)Nc2ccc3c(c2)OCO3)cc1,u,n
CC1(C)S[C@@H]2[C@H](C(=O)O)N=C(Cc3ccccc3)N2[C@H]1C(=O)O,n,n
O=C(N/N=C/c1cn(-c2ccccc2)nc1-c1cc2ccccc2o1)c1ccccc1Br,7.9µM,n
SMILES,Cruzain noTriton,Cruzain Triton
CCOc1ccc(/C(C)=N/N2C(=O)C(CC(=O)Nc3ccc(OC)cc3[N+](=O)[O-])SC2=Nc2cccc(C)c2C)cc1 (stereo unspecified),10µM,n
CC(C)c1ccc(CN(Cc2ccco2)c2cnc(S(C)(=O)=O)nc2C(=O)Nc2ccc(F)cc2)cc1,15.8µM,n
Cc1ccc(CNC(=O)c2cc(=O)c3cc(C)c(C)cc3o2)cc1,n,n
O=C1c2ccccc2C(=O)N1c1ccc(Cl)cc1,n,u
OCCNc1ncnc2c1ncn2[C@@H]1O[C@@H](CO)[C@H](O)[C@@H]1O,n,n
CS(=O)(=O)N1CCN(c2ccc(NC(=O)c3ccc(-c4ccc(Cl)cc4)o3)cc2)CC1,u,n
Cc1ccc(C(=O)N/N=C/c2cc(C)n(-c3ccc(Br)cc3)c2C)cc1[N+](=O)[O-],20µM,n
CC1(C)[C@@H]2CC[C@]1(C)CN(CCC[N+](C)(C)C)C2,n,n
O=C(CSc1ncc2c(n1)-c1cc(Cl)ccc1N(Cc1ccccc1)S2(=O)=O)Nc1ccc(F)cc1F,n,n
Cc1ccccc1C(=O)Oc1cc(-c2ccc3c(c2)OCO3)cc(=O)c2c(C)oc(C)c12,20µM,n
COc1ccc(N2CCN(C(=O)C3CCN(S(=O)(=O)c4cn(C)cn4)CC3)CC2)cc1,n,n
O=C(COc1ccc2oc(-c3ccccc3)cc(=O)c2c1)Nc1ccccc1,31.6µM,n
Cn1c(=O)c2c(ncn2CN2CCN(Cn3cnc4c3c(=O)n(C)c(=O)n4C)CC2)n(C)c1=O,n,n
CN(C(=O)c1ccc2c(c1)N(Cc1cccc(Cl)c1)C(=O)c1ccccc1S2(=O)=O)C1CCCCC1,n,n
Cc1ccc(NC(=O)CN2C(=O)/C(=C\c3cccs3)SC2=S)cc1,5µM,n
Brc1csc(CN2CCc3nc(Nc4ccccc4)ncc3C2)c1,u,n
Cn1cc(S(=O)(=O)N2CCCCCC2)cc1C(=O)Nc1ccc(Cl)c(C(F)(F)F)c1,n,n
Cc1ccc(Cl)cc1Nc1sc(C(=O)c2ccc(F)cc2)c(N)c1S(C)(=O)=O,n,n
COc1ccc(-c2nn(-c3ccccc3)cc2/C=N/NC(=O)c2ccc3c(c2)OCO3)cc1,u,n
CC(=O)c1ccccc1NS(=O)(=O)c1cc2c(cc1C)NC(=O)CO2,n,n
COc1ccc(NC(=O)c2nc(S(C)(=O)=O)ncc2N(Cc2ccc(C)cc2)Cc2ccco2)cc1Cl,10µM,n
COc1cccc(CNC(=O)Cc2ccc(NC(=O)N3CCSc4ncccc43)cc2)c1OC,n,n
